# Results published in PubChem BioAssay (EPA / NIEHS).
# Some compounds were tested as several samples or in several runs, with calls that do not always agree. Activity calls are given as the source filed them. How the source made its calls: active means hit-call score of the fitted dose curve at least 0.9, where 1 is the maximum; inactive means score below 0.9.
# Read-out: Thrombomodulin, THBD (gene 7056)
# Experiment: BSK_LPS_Thrombomodulin: BioMAP Diversity Plus: LPS Assay for Thrombomodulin Biomarker Activity (AID 2284296)
# Settings: primary human HUVEC with PBMC
# Experimental: BSK_LPS is a cell-based, multiplexed-readout assay that uses umbilical vein endothelium and peripheral blood mononuclear cells, a human vascular primary cell co-culture, with measurements taken at 24 hours after chemical dosing in a 96-well plate.BSK_LPS_Thrombomodulin is an assay component measured in the BSK_LPS assay. It measures Thrombomodulin antibody related to regulation of gene expression using ELISA technology.Data from the assay component BSK_LPS_Thrombodulin was analyzed at the endpoint, BSK_LPS_Thrombomodulin, in the positive analysis fitting direction relative to DMSO as the negative control and baseline of activity. Using a type of binding reporter, gain or loss-of-signal activity can be used to understand protein changes. To generalize the intended target to other relatable targets, this assay endpoint is annotated to the 'gpcr' intended target family, where the subfamily is 'rhodopsin-like receptor'.
# The levels of cell surface (or secreted, indicated by the prefix "s") biomarker endpoints were measured by ELISA. Overt cytotoxicity to cells in confluent adherent cultures (all systems other than the BT system) was assessed by measuring total protein levels using sulforhodamine B (SRB) staining in parallel cultures at the time of biomarker measurements, indicated as SRB endpoints. For proliferation assays for adherent cell types, individual cell types are cultured at sub-confluence and relative cell numbers quantified by SRB staining at time points optimized for each system (48 h: 3C and CASM3C systems; 72 h: BT and HDF3CGF systems; 96 h: SAg system). SRB was performed by staining cells with 0.1% SRB after fixation with 10% TCA and reading wells at 560 nm.Viability and proliferation of PBMC (T cells) was quantified by Alamar Blue reduction for the SAg and BT systems. For PBMC viability (referred to as PBMC Cytotoxicity within the assay endpoint names), cells were plated (75,000/well in a 96-well plate) and then chemical samples added for 1 h before addition of activators, SEB and TSST-1 (20 ng/mL final concentration each). Cells were incubated for 90 h. Then, Alamar Blue (20 uL/well) (Invitrogen, Cat DAL1100) was added for 6 h, and the plates were read with a fluorescence microplate reader at 546/580 nm (excitation/emission). For PBMC proliferation, cells were plated and activated as above but incubated for only 16 h prior to addition of Alamar Blue. Plates were read after 6 h.
Structure (SMILES),outcome,AC50
CN1C(=O)N(C)C(O)C1O (stereo not given),inactive,–
Nc1ccc(N)c(Cl)c1,inactive,–
CO[Si](OC)(OC)c1ccccc1,inactive,–
CCO[Si](C)(OCC)OCC,inactive,–
CCOC(=O)c1ccccc1C(=C1C=C(Br)C(=O)C(Br)=C1)c1cc(Br)c(O)c(Br)c1,inactive,10.3 µM (active)
O=C(c1ccc(O)cc1)c1ccc(O)cc1O,inactive,–
C=C[Si](OC(C)=O)(OC(C)=O)OC(C)=O,inactive,–
O=C1CCCN1CCO,inactive,–
CCCCC(CC)COCC1CO1 (stereo not given),inactive,–
